Measured values reported in PubChem BioAssay (NCI).
Compounds without any hit were thinned out: in the full panel of roughly 83,000, 20% have a hit.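 Values shown are percent growth following 48 h exposure of cells in 96-well plates to a single concentration of compound; below 10 was considered active.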 A number with no mark means an inactive call. Calls of active or inactive are those of the source.

Assays:
Experiment in all cases: NCI-60 one-dose screen, 48 h (100 = growth as untreated, 0 = no growth, -100 = all killed)
Conditions in all cases: 10 µM
[1] = tested on: HT29 colon
[2] = tested on: SNB-75 CNS
[3] = tested on: SNB-19 CNS
[4] = tested on: U251 CNS
[5] = tested on: PC-3 prostate
[6] = tested on: SK-MEL-5 melanoma
[7] = tested on: UACC-62 melanoma
[8] = tested on: SK-MEL-28 melanoma
[9] = tested on: SK-MEL-2 melanoma
[10] = tested on: LOX IMVI melanoma

Structure (SMILES) | growth [1] | growth [2] | growth [3] | growth [4] | growth [5] | growth [6] | growth [7] | growth [8] | growth [9] | growth [10] [%]
Cc1ccc(CC#N)cc1C | 110% | 101% | 94.6% | 89.9% | 164% | 99.3% | 103% | 137% |  | 
O=C(Nc1cccc(-n2cc(-c3ccncc3)c(-c3ccc(O)c(Cl)c3)n2)c1)Nc1cccc(C(F)(F)F)c1 | 22% | -0.929% (active) | 32.2% | -70.8% (active) | -15.7% (active) | -49% (active) | -49.9% (active) | -5.89% (active) |  | 
CNc1ccc(CSc2ccc(C)cc2)cc1 | 100% | 60.7% | 93.3% | 52.4% | 60% | 67.7% | 86.2% | 93.8% | 96.8% | 
O=C(C[n+]1ccccc1)c1ccc2ccccc2c1 | 92% | 75.1% | 99.5% | 95.3% | 87.8% | 102% | 96% |  | 112% | 99.8
C/C(=N\Nc1nc2ccccc2s1)c1ccncn1 | 25.1% | 61.8% | 51.1% | 33.6% | 27.3% | 31.4% | 41.7% |  | 63% | 31.5
N=C1c2nc3n(c2C(=O)c2nc4n(c21)CCCC4)CCCC3 | -13.7% (active) | -97% (active) | 30% | 50.7% | 90.6% | -98% (active) | -85.1% (active) | -67.2% (active) | 82.7% | 
CC(C)(Cl)CCC1=C(Cl)C(=O)c2ccccc2C1=O | 115% | 30.7% | 89% | 49.9% | 32.8% | -34.8% (active) | 2.45% (active) | 56.9% | 79.1% | 
O=C(CNC(=O)OCc1ccccc1)NCC(=O)Oc1ccc([N+](=O)[O-])cc1 | 98.7% | 109% | 111% | 11.8% | 89.8% | 98.1% | 107% | 104% |  | 
CSCCCNC(=O)c1ccc2c(c1)/C(=C/c1[nH]c(C)cc1C)C(=O)N2 | 31.2% | -1.79% (active) | 60.7% | 43.6% | 11.4% | 30.5% | 15.6% | 17.6% | -27.6% (active) | 
C=C(Cl)[C@@](Cl)(CBr)CC[C@@H](Br)C(C)(C)Cl | -88.2% (active) | -96.8% (active) | -74.9% (active) | -97.9% (active) | -92.7% (active) | 87.9% | -25.9% (active) |  | -30.8% (active) | 94.5
Cc1cc(C)c(NC(=O)c2sc3nc4c(cc3c2N)C(=O)CCC4)c(C)c1 | 0.48% (active) | 0% (active) | 40.2% | 21.1% | 23.5% | 11.3% | 23.2% | 56% | 36.1% | 
Cc1ccc(C)c(C(O)(c2cc(C)ccc2C)C2(O)CCCCC2)c1 | 90% | 95.9% | 98.8% | 90.1% | 86.8% | 99.4% | 89.7% | 105% |  | 
CCOC(=O)c1ccoc1 | 95.1% | 94.4% | 97.7% | 101% | 99.7% | 99.6% | 101% | 106% |  | 
CN(C)CCNC(=O)c1cccn2c(=O)c3cc4ccccc4cc3nc12 | -60.7% (active) | -72.7% (active) | 17.6% | -11.1% (active) | -16.6% (active) | -20.3% (active) | -56% (active) | -25.8% (active) | -65.9% (active) | 
O=C(Nc1cccc(-n2cc(-c3ccncc3)c(-c3cc(O)cc(Cl)c3)n2)c1)c1cc(C(F)(F)F)cc(C(F)(F)F)c1 | 19.7% | 52.7% | 63.1% | 37.2% | 21.7% | 64.5% | 69.3% | 63.6% | 57.8% | 
